FBW7 activator: FBW7 E3 ligase activators, primary screen, biochemical, AlphaScreen, human; F-box/WD repeat-containing protein 7 (Homo sapiens), Q969H0; AlphaScreen FBW7–phospho-cyclin E peptide binding, activator screen; normalized activity (activation), % at 26.1 µM; actives 0.13% (n = 650,000); AID 1259310, 2017; in the data active = normalized activity above about 1.9%;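 also: purified mutant Fbw7 with reduced substrate affinity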
MITF primary: MITF inhibitors, primary screen, biochemical, AlphaScreen, human. AlphaScreen MITF homodimerization, bead proximity signal. Microphthalmia-associated transcription factor (Homo sapiens), O75030. actives 0.91% (n = 650,000). inhibition, % at 2.6 µM; in the data active = inhibition above about 50%
TEAD-YAP inh: TEAD-YAP interaction inhibition, primary screen, TEAD-YAP interaction inhibitor project, luminescence, HEK-TIYL cells; TEAD-Gal4/YAP UAS-luciferase luminescence; inhibition, % at 9.12 µM; actives 1.4% (n = 640,000); AID 1259422, 2018; in the data active = inhibition above about 32%
GPR151 ag: activators of human GPR151, primary screen, cell-based, PathHunter beta-arrestin, luminescence | G-protein coupled receptor 151 (Homo sapiens), Q8TDV0 | PathHunter beta-arrestin GPR151 cells | activation, % at 11.2 µM | actives 1% (n = 650,000); in the data active = activation above about 4.9%
MITF confirm: MITF inhibitors, retest of hits, confirmation, biochemical, AlphaScreen, triplicate; inhibition, % at 2.6 µM; AlphaScreen MITF homodimerization, biotin/His-MITF beads; AID 1259372, 2018; actives 16% (n = 4,700); shares compounds with MITF primary;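 active = inhibition above a cutoff derived from the DMSO control wells, cut at about 28% in these data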;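 also: inhibitors lower the bead chemiluminescence by keeping MITF from dimerizing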
AlphaScreen DR: AlphaScreen optical interference compounds, dose response, counter-screen, biochemical, HTS; shares compounds with MITF primary; AlphaScreen optical interference counterscreen, cell-free; IC50, µM; actives 6% (n = 480); AID 1259373, 2018; call rule not given here
AlphaScreen intf2: AlphaScreen optical interference compounds, counter-screen for MITF inhibitor project, biochemical, triplicate | shares compounds with MITF primary | LysRS AlphaScreen counterscreen, signal interference | inhibition, % at 2.6 µM | actives 7.6% (n = 4,700);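 active = inhibition above a cutoff derived from the DMSO control wells, cut at about 30% in these data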
GPR151 conf act: GPR151 activators, triplicate retest, confirmation, cell-based, PathHunter beta-arrestin, luminescence; 6,700 tested, under 10 active; GPR151 PathHunter beta-arrestin cells, 90 min; % of EA-reagent control over plate median; shares compounds with GPR151 ag; activation, % at 11.2 µM;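 active = mean percent activation across replicates above the confirmation screen cutoff of 4.91%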
GPR119 counter: GPR119 activators in beta-arrestin cells, counter-screen for GPR151 activator project, cell-based, PathHunter beta-arrestin, luminescence, triplicate; 90 min; 0 = compound-well median, 100 = enzyme-acceptor control; actives 0.3% (n = 6,700); AID 1508611, 2020; shares compounds with GPR151 ag; activation, % at 11.2 µM;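 active = mean percent activation in the counterscreen above 29.09%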;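 also: counterscreen on off-target GPR119 to flag nonselective hits from the GPR151 activator screen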
Target sequence (Q8TDV5 whole entry, looked up): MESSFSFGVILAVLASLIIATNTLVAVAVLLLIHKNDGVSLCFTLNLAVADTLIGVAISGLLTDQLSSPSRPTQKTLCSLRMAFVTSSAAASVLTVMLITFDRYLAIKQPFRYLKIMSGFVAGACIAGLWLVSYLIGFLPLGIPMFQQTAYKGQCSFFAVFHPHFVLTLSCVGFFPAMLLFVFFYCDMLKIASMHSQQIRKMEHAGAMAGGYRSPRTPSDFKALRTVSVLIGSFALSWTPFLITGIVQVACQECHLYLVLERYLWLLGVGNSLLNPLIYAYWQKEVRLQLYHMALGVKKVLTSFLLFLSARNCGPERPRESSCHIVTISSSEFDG
Large screens that a line does not name were inactive (follow-up assays come after a bar, where shown). Hits are enriched below; roughly 3.4% of the tested compounds scored in any of these assays.

Oc1ccc(/C=N\Nc2nncc(-c3ccccc3)n2)cc1	none
O=c1c2[nH]c3ccccc3c2ncn1CCN1CCN(Cc2ccccc2)CC1	none
O=C1Nc2ccc(S(=O)(=O)NCc3ccccc3)cc2C1=O	MITF primary 79, GPR151 ag 6.1 | MITF confirm 57 | AlphaScreen DR inactive | AlphaScreen intf2 inactive | GPR151 conf act inactive | GPR119 counter inactive
Cc1ccccc1OCCOCCn1cnc2ccccc21	MITF primary 72, GPR151 ag 4.9 | MITF confirm inactive | AlphaScreen intf2 inactive | GPR151 conf act inactive | GPR119 counter inactive
COc1cc(NC(=O)Nc2nnc(N3CCCCC3)s2)cc(OC)c1	GPR151 ag 5.3 | GPR151 conf act inactive | GPR119 counter inactive
O=C1CC(C(=O)N2CCC3(CC2)CC3C(=O)NCCC2=CCCCC2)c2ccccc21 (centres undefined)	GPR151 ag 5.5 | GPR151 conf act inactive | GPR119 counter inactive
c1ccc(OCCNc2nc(Nc3ccc(N4CCOCC4)cc3)nc3c2ncn3-c2ccsc2)cc1	none
COc1ccc(OC)c2c1sc(=NC(=O)c1ccco1)n2C	GPR151 ag 5.3 | GPR151 conf act inactive | GPR119 counter inactive
COc1ccccc1CC(=O)N1CC[C@@H]2[C@H](CCCN2C(=O)c2occc2C)C1	MITF primary 52, GPR151 ag 7.3 | MITF confirm inactive | AlphaScreen intf2 inactive | GPR151 conf act inactive | GPR119 counter inactive
COc1cc(OC)c(OC)cc1/C=C1/C(=O)N(c2cc(C)cc(C)c2)C(c2cccc([N+](=O)[O-])c2)S1(=O)=O (centres undefined)	none
Cc1ccc(N2C(=O)c3ccccc3NC2c2cccc([N+](=O)[O-])c2)cc1 (centres undefined)	MITF primary 63, GPR151 ag 8.6 | MITF confirm 77 | AlphaScreen DR inactive | AlphaScreen intf2 inactive | GPR151 conf act inactive | GPR119 counter inactive
COc1ccc(NC(=O)c2cnc(N3CCN(c4ncccn4)CC3)c3ccccc23)cc1OC	MITF primary 63, TEAD-YAP inh 50, GPR151 ag 5.3 | MITF confirm inactive | AlphaScreen intf2 inactive | GPR151 conf act inactive | GPR119 counter 30
CCn1ncc(CNC(=O)c2cc3nc(-c4ccco4)cc(C(F)(F)F)n3n2)c1C	GPR151 ag 5.0 | GPR151 conf act inactive | GPR119 counter inactive
CC1=CC2=NC(=O)/C(=C\c3cc(C)n(-c4cccc(Cl)c4)c3C)C(=N)N2O1	none
COc1ccc(/C=C(\NC(=O)c2ccccc2)C(=O)NCCCN(C)C)cc1	none
COC(=O)C1=NN(C(=O)c2ccccc2)C(O)(c2ccc(OC)cc2)C1 (centres undefined)	none
CCN(C(=O)c1ccco1)c1nc2c(s1)CCc1oc(C)cc1-2	none
CC(=O)c1cccc(OCCCCN2CCN(C)CC2)c1	MITF primary 55, GPR151 ag 5.1 | MITF confirm inactive | AlphaScreen intf2 inactive | GPR151 conf act inactive | GPR119 counter inactive
CCCC(=O)Nc1ccc(NC(=O)c2cnccn2)cn1	GPR151 ag 8.0 | GPR151 conf act inactive | GPR119 counter inactive
NS(=O)(=O)c1ccc(C(=O)OCc2cccc(Br)c2)cc1	none
CCCCOC(=O)c1cccc(-c2ccc(/C=C3\C(=O)N(CCO)C(=O)C(C#N)=C3C)o2)c1	GPR151 ag 8.9 | GPR151 conf act inactive | GPR119 counter inactive
COCCNC(=O)c1cc(-c2cccc(O)c2)on1	none
CCc1cc(OCCCCN2CCNCC2)ccc1Cl	MITF primary 54, GPR151 ag 6.4 | MITF confirm inactive | AlphaScreen intf2 inactive | GPR151 conf act inactive | GPR119 counter inactive
CN1CC[C@H](Oc2ccc(C(=O)Nc3ccc4[nH]ncc4c3)cn2)C1	none
CC(=O)c1cccc(NC(=O)COc2ccc(C(C)(C)C)cc2)c1	none
O=C(Nc1ccc2oc(=O)ccc2c1)c1ccc(Br)cc1	none
FC(F)(F)c1cccc(OCCCCNCCN2CCOCC2)c1	MITF primary 65, GPR151 ag 5.8 | MITF confirm inactive | AlphaScreen intf2 inactive | GPR151 conf act inactive | GPR119 counter inactive
O=C(Nc1cccc(C(F)(F)F)c1)Nc1nnc(N2CCCCCC2)s1	GPR151 ag 5.2 | GPR151 conf act inactive | GPR119 counter inactive
O=C(O)CNC(=O)CC1S/C(=N/N=C/c2ccccc2O)NC1=O (centres undefined)	none
COc1cc(OC)c(C(=O)OC2CCCC2=O)cc1OC (centres undefined)	MITF primary 76, GPR151 ag 5.2 | MITF confirm 67 | AlphaScreen DR inactive | AlphaScreen intf2 inactive | GPR151 conf act inactive | GPR119 counter inactive
O=C(CCC1=NS(=O)(=O)c2ccccc2N1)OCc1ccc(Cl)cc1	none
COc1ccccc1/C=C/CN1CCN(Cc2ccc3c(c2)OCO3)CC1	MITF primary 69, GPR151 ag 6.1 | MITF confirm inactive | AlphaScreen intf2 inactive | GPR151 conf act inactive | GPR119 counter inactive
Nc1c(C(=O)c2ccc(Cl)cc2)sc2nc3c(cc12)CCCC3	none
CC(=O)N1CCOc2cc(S(=O)(=O)N3CCC(C(N)=O)CC3)c(Cl)cc21	none
CCC(C)NCCOCCOc1ccccc1 (centres undefined)	none
O=C(O)c1cc(N=Cc2ccco2)ccc1O	MITF primary 51, GPR151 ag 5.0 | MITF confirm 81 | AlphaScreen DR inactive | AlphaScreen intf2 inactive | GPR151 conf act inactive | GPR119 counter inactive
CC(C)N(C(=O)COc1ccc(Cl)cc1Cl)C(C)C	none
COc1ccc(Nc2ncnc3c2cnn3-c2ccc(Cl)cc2)cc1Cl	GPR151 ag 11 | GPR151 conf act inactive | GPR119 counter inactive
COc1cc(NC(=O)c2ccc3nc(Nc4ccc(N5CCOCC5)cc4)sc3c2)cc(OC)c1OC	none
c1cncc(CN2CCN(Cc3cccc4ccccc34)CC2)c1	MITF primary 83, GPR151 ag 11 | MITF confirm inactive | AlphaScreen intf2 inactive | GPR151 conf act inactive | GPR119 counter inactive
